Screening data from PubChem BioAssay.
Pf growth 96h = P. falciparum growth inhibition at 96 hour, primary screen for plastid delayed-death inhibitors | P. falciparum luciferase reporter growth, 96 h | AID 504834 | Potency, µM (titrated, usually from 28.7 µM), for inactives: at the top dose activity change, negative = inhibition, usual class: inhibitors | 6.9% of 320,000 active; note: potency is the fitted concentration of half-maximal effect
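Compounds incubated with erythrocytes infected by luciferase-expressing P. falciparum (2% hematocrit, 0.05% parasitemia final) for 96 hours, 37 C in 5% CO2. Growth inhibition scored as decreased luciferase luminescence.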
Pf growth 48h = P. falciparum growth inhibition at 48 hours (one generation). AID 504832. 5.9% of 310,000 active. P. falciparum luciferase growth in erythrocytes, 48 h. Potency, µM (series often up to 28.7 µM), inactives show at the top dose activity change, negative = inhibition, actives largely listed as inhibitors; note: potency is the fitted concentration of half-maximal effect
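Luciferase-expressing parasites in RBCs, 2% Hct / 0.1% parasitemia final; RPMI 1640 + 0.5% Albumax; 37 C, 5% CO2, one generation; luminescence read-out, lower signal = inhibition.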
HCMV antiviral = human cytomegalovirus inhibition; HFF cells, HCMV-luciferase reporter, 72 h; stronger effect = lower value; activity change, negative = inhibition, % at 57.5 µM; 4.5% of 410,000 active; AID 1259415; in the data active = activity change below about -60%; inconclusive = no clear call, values can overlap the other calls; inactive = above about -39%
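Compounds were evaluated in HFFs infected with an HCMV luciferase reporter virus (MOI 1 PFU/cell). Luciferase in lysates collected 72 h post infection served as the replication measure.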
FBPA Giardia inh = Giardia lamblia aldolase inhibition | purified Giardia FBPA | Potency, µM (titrated, usually from 59.6 µM), inactives show at the top dose activity, negative = inhibition, most hits filed as inhibitors | A8B2U2 | 0.71% of 290,000 active; note: potency is the fitted concentration of half-maximal effect; nearly all actives have a fitted effect of over 55% in size
Target sequence (A8B2U2 whole entry, looked up): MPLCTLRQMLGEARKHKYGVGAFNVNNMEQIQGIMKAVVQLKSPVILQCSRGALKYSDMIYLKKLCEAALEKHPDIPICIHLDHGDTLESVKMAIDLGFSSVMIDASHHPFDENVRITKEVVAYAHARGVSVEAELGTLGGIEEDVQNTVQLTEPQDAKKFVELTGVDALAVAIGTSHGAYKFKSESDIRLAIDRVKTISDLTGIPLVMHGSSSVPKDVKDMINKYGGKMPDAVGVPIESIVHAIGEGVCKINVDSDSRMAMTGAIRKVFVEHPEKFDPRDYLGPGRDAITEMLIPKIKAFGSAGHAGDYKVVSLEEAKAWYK
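Giardia FBPA (40 nM reagent) was preincubated 10 min at RT with compound (up to 57.5 uM final), then substrate plus GAPDH/TPI/NAD/arsenate coupling system with diaphorase/resazurin was added; resorufin fluorescence (525/598 nm) was read after 20 min.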
Sm TGR inh = blocks Schistosoma mansoni thioredoxin glutathione reductase | Q962Y6 | Potency, µM (series often up to 114 µM), for inactives: at the highest dose activity change, negative = inhibition, hits mostly inhibitors | purified TGR, DTNB reduction, TNB absorbance 405 nm | 3% of 360,000 active; note: potency is the fitted concentration of half-maximal effect; nearly all actives have a fitted effect of over 60% in size
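Kinetic colorimetric format: TGR-catalysed, NADPH-driven DTNB reduction monitored via TNB absorbance. Enzyme dispensed at 20 nM; compound exposure 15 min at room temperature before reaction start.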
An asterisk follows results filed as active; ? = inconclusive; / = no result given; [ ] = dose if it differs, or a comment. This is a sample that favours compounds with a hit; in the whole collection about 14% have one here. Unless noted, calls come from the whole dose curve; as a rule, active = well fitted curve in the direction sought with a large enough effect; inconclusive = small, poorly fitted or top-dose-only effect, or another doubt; inactive = no such curve, though single readings can be large; an effect the other way counts as inactive or inconclusive. % is set by controls: 0 for no effect and ±100 for the full control effect.

SMILES	Pf growth 96h	Pf growth 48h	HCMV antiviral	FBPA Giardia inh	Sm TGR inh
CC(=O)COc1nc2c(c(-c3ccco3)c1C#N)CCc1ccccc1-2	12µM*	12µM*	/	?	45µM*
CC1CCCN(S(=O)(=O)c2ccc3oc(=O)ccc3c2)C1 (centres undefined)	-9%	-10%	23	/	-1%
Cc1cccc(N2C(=O)NC(=O)/C(=C\c3cccn3-c3ccc(Cl)cc3)C2=O)c1	6%	24%	-102*	2%	-39%
Cc1cc2oc(=O)cc(-c3cc4ccccc4o3)c2cc1O	2.6µM*	7.4µM*	-37	-9%	-29%
Cc1cccc(-n2ccnc2SCC(=O)Nc2cccc3ccccc23)c1	/	/	-23	/	13%
CCOc1ccc(N2C(=O)c3[nH]nc(-c4ccccc4)c3C2c2ccc(O)c(OC)c2)cc1 (centres undefined)	/	/	-25	/	-2%
O=C(NCCCN1CCCCC1)C1CCC(CNS(=O)(=O)c2cccc3nsnc23)CC1 (centres undefined)	37%	8%	0	/	-3%
O=C(NCC1CCCO1)/C(=C\c1ccc(Cl)cc1)NC(=O)c1ccccc1 (centres undefined)	0.83µM*	27%	-26	4%	15%
CC(Oc1ccc(F)cc1)C(=O)Nc1ccc2ccccc2c1 (centres undefined)	35%	/	-67*	-1%	9%
C=CCn1c(O)c(C(C)=NC2CCN(Cc3ccccc3)CC2)c(=O)[nH]c1=O	-14%	0%	96	8%	-8%
COc1ccc([C@H]2CC(=O)C=C(c3ccc(C)c4ccccc34)C2)cc1	1.2µM*	?	10	/	-15%
Cc1ccc(S(=O)(=O)NC23CC4CC(CC(C4)C2)C3)cc1	?	15µM*	-33	/	3%
CC(C)N1CCSC1=S	/	/	7	/	/
CCC(C)(C)n1nnnc1C(c1ccc(N(C)C)cc1)N1CCN(C2CCCCC2)CC1 (centres undefined)	/	-7%	-1	-3%	22µM*
O=C(CNC(=O)c1ccc(S(=O)(=O)N2CCCC2)cc1)N/N=C/c1ccccc1Cl	-17%	?	-63*	4%	6%
CC(=O)[C@H](CC(C)C)NC(=O)[C@@H](CC(C)C)NC(=O)[C@H](CC(C)C)NC(=O)OCc1ccccc1	/	/	/	10%	/
CCC(C)NC(=O)C1CCCN(S(=O)(=O)c2ccc3c(c2)CC(C)N3C(=O)C2CC2)C1 (centres undefined)	?	?	6	5%	-1%
O=c1c2ccccc2nc(-c2ccco2)n1CCc1ccc(O)cc1	?	?	-40	3%	-27%
COc1ccc([C@H]2CC(=O)C=C(c3cc4ccccc4c4ccccc34)C2)cc1	?	7%	8	/	-4%
CCNC(=O)C1(C)CCCN(C(=O)c2cccnc2Oc2ccccc2)C1 (centres undefined)	/	/	-21	/	/
O=C(c1ccsc1)N1CCCC(N2CCN(c3cccc(C(F)(F)F)c3)CC2)C1 (centres undefined)	-9%	0%	1	/	-15%
CCCS(=O)(=O)N1CCC(C(=O)NC2CCCC(C)C2C)CC1 (centres undefined)	9.3µM*	17%	-8	-2%	6%
CCN1CCN(C(=O)C2CCN(S(=O)(=O)c3ccc4c(c3)NC(=O)C(C)S4)CC2)CC1 (centres undefined)	2.9µM*	?	-24	/	0%
COc1ccccc1Nc1nn2c(=O)c3ccc(C(=O)NCCCOC(C)C)cc3nc2s1	/	/	?	/	-3%
Cc1ccc(NC(=O)CCCN2C(=O)/C(=C/C=C/c3ccccc3)SC2=S)cc1	-26%	7%	6	-1%	-6%
SMILES	Pf growth 96h	Pf growth 48h	HCMV antiviral	FBPA Giardia inh	Sm TGR inh
CCCCOc1ccc(C(O)(CCC)CCN2CCOCC2)cc1 (centres undefined)	-2%	-18%	-29	-3%	40µM*
Oc1c(N=NC(=S)Nc2ccccc2F)c2ccccc2n1Cc1cccc(Cl)c1	14%	?	48	0%	12%
CCCCNC(=O)c1c(C)oc2ncn(CC(C)C)c(=O)c12	/	/	4	/	0%
CCOC(=O)C1CCN(C(=O)C2CCN(c3nc4ccc(OC)cc4s3)CC2)CC1	10µM*	?	7	1%	1%
COc1cc(SC)ccc1C(=O)N1CCn2c3c(c4cc(C)ccc42)CCCC31 (centres undefined)	/	/	5	/	-2%
COc1ccccc1C(c1nnnn1Cc1ccccc1)N1CCN(c2nc3ccccc3s2)CC1 (centres undefined)	-5%[5.75 µM]	3.3µM*	-13	-19%	-2%
O=C(NCc1ccccc1)c1cc(C2CCCN(C(=O)C3CCCCC3)C2)on1 (centres undefined)	/	/	23	/	/
